# Cruzain inh noDet: inhibitors of Trypanosoma cruzi cruzain without detergent; P25779; purified cruzain, Z-FR-AMC fluorescence, no detergent; Potency, µM, for inactives: max response, negative = inhibition, most hits filed as inhibitors; hit rate 2.3% among 200,000; AID 1476;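 note: plate controls were enzyme without inhibitor for no effect and buffer without enzyme for full effect; nearly all actives have a fitted effect of over 40% in size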
# Target sequence (P25779 123-467 limits assumed): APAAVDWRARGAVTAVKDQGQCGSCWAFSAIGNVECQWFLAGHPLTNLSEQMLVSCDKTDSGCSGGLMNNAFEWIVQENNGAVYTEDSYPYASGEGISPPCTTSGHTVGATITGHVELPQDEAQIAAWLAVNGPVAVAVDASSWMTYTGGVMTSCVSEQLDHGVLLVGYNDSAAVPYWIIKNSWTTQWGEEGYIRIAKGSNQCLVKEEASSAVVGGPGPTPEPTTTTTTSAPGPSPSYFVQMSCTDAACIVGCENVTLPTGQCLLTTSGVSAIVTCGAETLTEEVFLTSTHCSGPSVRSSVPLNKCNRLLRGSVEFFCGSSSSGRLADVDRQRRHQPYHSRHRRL
#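 Detergent-free condition (0.00005% Triton X-100) in acetate buffer pH 5.5 with DTT. 1.5 nM enzyme and compound were pre-mixed 15 min, then 2 uM Z-FR-AMC substrate added; reaction progress from fluorescence change between first and third reads (60 s).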
# Cruzain inh Det: cruzain (T. cruzi) inhibition with detergent; P25779; purified cruzain, Z-FR-AMC fluorescence, 0.01% Triton; Potency, µM, for the others: max response, negative = inhibition, actives largely listed as inhibitors; hit rate 0.43% among 200,000; AID 1478;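 note: plate controls were neutral wells for no effect and buffer without enzyme for full effect; nearly all actives have a fitted effect of over 40% in size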
#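 Enzyme 1.5 nM, Z-FR-AMC 2 uM, NaOAc 100 mM pH 5.5, DTT 5 mM, Triton X-100 0.01%; 15 min RT compound preincubation; kinetic ex360/em450, 60 s delta.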
# Numbers without * were called inactive; ? = inconclusive; ! = not confirmed by another sample. The list is not random: actives were taken first. Their share in the collection is about 2.6%. Calls come from the whole dose curve; as a rule, active = well fitted curve in the direction sought with a large enough effect; inconclusive = small, poorly fitted or top-dose-only effect, or another doubt; inactive = no such curve, though single readings can be large; an effect the other way counts as inactive or inconclusive. Potency is the fitted concentration of half-maximal effect.
SMILES,Cruzain inh noDet,Cruzain inh Det
COc1ccc(-c2nc(NC(=O)c3ccccc3)sc2-c2ccc([N+](=O)[O-])cc2)cc1,7.9µM*,-2%
CC1CC(C)CN(c2ccc(C(=O)OCC(=O)NC3CCCc4ccccc43)cc2[N+](=O)[O-])C1 (stereo not drawn),?,1%
Cc1ccc2oc(-c3cc(NC(=O)c4oc5ccccc5c4C)ccc3Cl)nc2c1,3.2µM*,-1%
CCOC(=O)c1c(Oc2ccc(C(C)=O)cc2)nnc(-c2ccccc2)c1-c1ccccc1,-10%,-8%
COc1ccccc1OCC(=O)Nc1oc(-c2ccccc2)c(-c2ccccc2)c1C#N,?,0%
COc1ccc(C(c2c(C)[nH]n(C(N)=S)c2=O)C(C#N)C#N)cc1 (stereo not drawn),-17%,2%
O=Cc1cn(Cc2ccc([N+](=O)[O-])cc2)c2ccccc12,?,-7%
O=C(/C=C1\SC(=O)N(CC(=O)Nc2ccc(F)cc2)C1=O)Nc1ccc(Cl)cc1,25µM*,-1%
O=C(CNC(=O)c1ccccc1)OCC(=O)N1c2ccccc2Sc2ccccc21,10µM*,10µM*
CCOc1ccc(NC(=O)c2cc(C)nc3c2c(C)nn3-c2ccc(C)cc2)cc1,-6%,2%
CC1=C(C(=O)OCc2ccc3c(c2)OCO3)C(c2ccccc2)NC(=O)N1 (stereo not drawn),-6%,-4%
COC(=O)c1c(NS(=O)(=O)c2ccc3ccccc3c2)sc2c1CCCC2,?,1%
COc1cc(S(=O)(=O)N2CCC(c3nc4ccccc4s3)CC2)ccc1S(=O)(=O)N1CC(C)CC(C)C1 (stereo not drawn),4µM*,4%
CCc1cccc(CC)c1NC(=O)C1SC(=Nc2ccccc2C)C(c2nc3ccccc3s2)=C1N (stereo not drawn),6.3µM*,2%
COc1ccc(/C=C/C(=O)C(C(N)=O)=C2SCCS2)cc1,7%,-6%
COc1ccc(C)cc1NC(=O)COC(=O)c1ccc(OCc2ccc(Cl)cc2Cl)c(OC)c1,25µM*,-1%
CC(=O)N1CCCc2cc(S(=O)(=O)N3CCC(C(=O)Nc4c(C)cccc4C)CC3)ccc21,13%,-1%
COc1ccc(NC(=O)CSc2nc(O)cc(=O)n2C)cc1,16µM*,-25%
O=C(Nc1cc(Sc2ccccn2)cc([N+](=O)[O-])c1)c1ccc(Cl)cc1,13µM*,4%
O=C(O)c1ccc2cc(-c3ccc(O)c(C45CC6CC(CC(C6)C4)C5)c3)ccc2c1,-14%,?
COc1ccc(-c2cccc(-c3cc(=O)oc4cc5c(cc34)OCO5)c2)cc1,?,4%
Cc1ccc(C(=O)COC(=O)CCC(=O)Nc2ccc(Oc3ccccc3)cc2)cc1,-24%,-2%
Cc1nc(-n2nc(C)c(CCC(C)C)c2C)sc1C(=O)Nc1ccc(Br)cc1,-8%,1%
N#Cc1ccc(Cl)cc1NC(=O)COC(=O)[C@H](CCC(N)=O)NC(=O)c1ccc(F)cc1,20µM*,20µM*
O=C1OCCN1C(=O)[C@H]1[C@H](c2ccccc2)C(c2cccc(Cl)c2)=NN1c1ccccc1,?,-9%
SMILES,Cruzain inh noDet,Cruzain inh Det
COc1cc(OC)c(NC(=O)N2CCc3c([nH]c4ccccc34)C2c2ccccc2F)cc1Cl (stereo not drawn),16µM*,-4%
N#Cc1ccc(-c2csc(NNC(=O)c3ccccc3)n2)cc1,?,1%
CSc1ccc(C(=O)Nc2ccc(-c3nc4ccccc4s3)c(O)c2)cc1,2%,1%
Cn1c(C(=O)Nc2ccc3c(c2)OCCO3)cc2sccc21,?,-9%
CC(C)OC(=O)/C(=C\C=C\c1ccccc1)NC(=O)c1ccccc1,-9%,-12%
O=C(Cc1ccc(Cl)cc1)Nc1ccccc1Sc1ccccc1,-17%,-8%
CCOC(=O)C(NC(=O)NC1CCCCC1)(c1ccccc1)C(F)(F)F (stereo not drawn),3.2µM*,3%
CNS(=O)(=O)c1cccc(C(=O)OCC(=O)/C=C2/N(C)c3ccccc3C2(C)C)c1,3%,-14%
Cc1ccc(CNC(=O)c2cc3c(s2)-c2ccc(Cl)cc2SC3)cc1,13µM*,-2%
Cc1cc(C(=O)CSc2nnc(-c3ccccc3)o2)c(C)n1CC1COc2ccccc2O1 (stereo not drawn),20µM*,5%
COc1ccccc1-c1nc(C#N)c(N2CCC(Cc3ccccc3)CC2)o1,?,35µM*
CCCn1c(=O)c2sccc2n2c(CCCC(=O)N3CCN(c4cccc(C)c4C)CC3)nnc12,0%,-1%
O=C1C2CC=CCC2C(=O)N1c1nc2n(n1)C(c1ccccc1)CC(c1ccccc1)N2 (stereo not drawn),?,-3%
Cc1ccc(N(C)C(=O)CN2C(=O)CCc3cc(S(=O)(=O)N4CCOCC4)ccc32)cc1,-9%,-1%
Cc1ccnc(NC(=S)NC(=O)/C=C/c2ccccc2)c1,?,-4%
CCc1ccc(NS(=O)(=O)c2ccc3oc(=O)c4ncn(CC)c4c3c2)cc1,12%,-10%
Cc1ccc(CN2CCCn3nc(C(=O)NCCc4ccc(Cl)cc4)cc3C2=O)cc1,5%,-3%
CC(C)CC(C(=O)Nc1ccc2c(c1)OCCO2)N1C(=O)c2ccccc2C1=O (stereo not drawn),-7%,-8%
Cc1ccc(C)c(N2CCN(C(c3ccc(F)cc3)c3nnc(-c4ccccc4)o3)CC2)c1 (stereo not drawn),3%,-3%
C=C1C[C@H](OC(=O)C(C)(O)CCl)C2C(=C)C(=O)O[C@@H]2C2C1C[C@H](O)[C@]2(O)CCl (stereo partly drawn),-16%,1%
Cc1ccc(-n2c(C)cc(-c3csc(N)n3)c2C)cc1,25µM*,-1%
Cc1ccc(NC(=O)Cn2nc(-c3ccccc3)nc(Cc3ccc(Cl)cc3)c2=O)cc1,25µM*,1%
CC(C)C1=Nc2cccc3cccc(c23)N1,-10%,1%
COc1ccc(OC)c(C2CC(=O)c3c([nH]c(C(=O)OC4CCC(C)CC4)c3C)C2)c1 (stereo not drawn),-14%,-1%
Cc1cc(C)n(C(C)CC(=O)Nc2cccc(C(F)(F)F)c2)n1 (stereo not drawn),16%,-4%
SMILES,Cruzain inh noDet,Cruzain inh Det
COc1cccc(Nc2ncc3nc(-c4cccs4)c(=O)n(Cc4cccs4)c3n2)c1,5µM*,2%
Cc1ccc(C)c(CN2C(=O)c3ccccc3S(=O)(=O)c3ccc(C(=O)NCCc4ccc(Cl)cc4)cc32)c1,10µM*,5%
CCOC(=O)c1[nH]c2c(c1Cc1ccccc1)C(=O)CC(c1ccc(C(C)(C)C)cc1)C2 (stereo not drawn),10µM*,-4%
Cc1cccc(-c2cccc(-c3cc(=O)oc4cc5c(cc34)OCO5)c2)c1,35µM*,-1%
CCCN(C(=O)c1cc(S(=O)(=O)N2CCc3ccccc32)cn1C)c1ccc(OCC)cc1,8%,0%
Cc1ccc(S(=O)(=O)c2nc(-c3ccc(F)cc3)oc2SCC(=O)c2ccccc2)cc1,?,-1%
CCOc1ccc(C(=O)/C=C/c2cn(CC(O)CN3CCc4ccccc43)c3ccccc23)cc1 (stereo not drawn),6.3µM*,-3%
COc1ccc2c(c1)C(=O)[C@@H](OC(=O)NCCOc1ccccc1)[C@H](c1ccc(OC)c(Br)c1)O2,-5%,1%
O=C(COc1cc(Cl)ccc1Cl)Nc1ccc2c(c1)CCC2,25µM*,-1%
Cc1ccc(S(=O)(=O)c2cn(CC(=O)Nc3ccc4c(c3)OCO4)c3ccccc3c2=O)cc1C,?,-3%
CC(/C=N/NC(=O)c1cc(-c2cccnc2)nc2c1c(C)nn2-c1ccccc1)=C\c1ccccc1,13µM*,-4%
COc1ccc(CNC(=O)c2cc3cc(C)ccc3n2C)cc1,-4%,-3%
O=C(Nc1ccc(N2CCCCC2)c(Cl)c1)c1ccc(N2CCOCC2)c([N+](=O)[O-])c1,-1%,-3%

# Assay outcomes from PubChem BioAssay.
